Sampled rows, rich in hits. Any-hit rate of the full collection: about 1.9%.
sEH activator: soluble epoxide hydrolase activators, primary screen, biochemical, human sEH; activation, % at 2 µM; purified human sEH enzymatic activity, activator screen; hit rate 0.04% among 91,000; Bifunctional epoxide hydrolase 2 (Homo sapiens), P34913; in the data active = activation above about 37%
Target sequence (P34913 whole entry, looked up): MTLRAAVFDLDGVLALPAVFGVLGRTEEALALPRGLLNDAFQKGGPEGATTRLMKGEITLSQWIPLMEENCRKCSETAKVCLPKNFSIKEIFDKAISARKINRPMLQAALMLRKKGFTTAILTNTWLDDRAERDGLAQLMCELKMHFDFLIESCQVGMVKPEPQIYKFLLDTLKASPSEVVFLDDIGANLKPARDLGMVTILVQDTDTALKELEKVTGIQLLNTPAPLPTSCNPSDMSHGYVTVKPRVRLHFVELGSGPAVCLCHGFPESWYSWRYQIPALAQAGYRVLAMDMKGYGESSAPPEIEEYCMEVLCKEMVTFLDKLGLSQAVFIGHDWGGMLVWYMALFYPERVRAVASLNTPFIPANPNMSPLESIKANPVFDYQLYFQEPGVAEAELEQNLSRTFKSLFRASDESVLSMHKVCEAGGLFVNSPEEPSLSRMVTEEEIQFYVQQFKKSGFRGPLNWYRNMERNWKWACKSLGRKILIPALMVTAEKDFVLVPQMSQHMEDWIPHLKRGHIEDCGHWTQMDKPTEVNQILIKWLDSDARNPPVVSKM
sdo1 growth: growth rescue of sdo1-depleted yeast, primary screen, S. cerevisiae, bone marrow failure model | S. cerevisiae sdo1-depleted JHY4D growth rescue, OD600 30 h; hits give high values; pdr5 snq2 efflux-pump mutant strain | z-score at 10 µM | hit rate 0.21% among 140,000 | AID 817, 2007;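 active = z-score above 3 at both the 24 hr and the 30 hr optical density reads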;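 note: z-score against mean and SD of all compound wells on the same plate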
Measles CPE: compounds protecting cells from measles virus cytopathic effect, primary screen, measles RdRp inhibitor project, single point, MLSMR library, absorbance; Measles virus-infected cells, CPE protection; protection (pct of control), % at 4 µM; AID 841, 2007; hit rate 1.5% among 140,000; in the data active = protection mostly above about 24%, no sharp cut-off; inactive = mostly below about 26%
sEH inh: soluble epoxide hydrolase inhibitors, primary screen, biochemical, human sEH; Bifunctional epoxide hydrolase 2 (Homo sapiens), P34913; recombinant human sEH enzymatic activity assay; inhibition, % at 2 µM; hit rate 0.34% among 91,000; AID 707, 2007; in the data active = inhibition above about 80%
The depositor's hits bear a star; nt = not tested or not shown.

SMILES	sEH activator	sdo1 growth	Measles CPE	sEH inh
COc1ccc(C(=O)O/N=C(\C)c2ccccc2)cc1	-2	0.51	3	4
COc1ccc(Cl)cc1S(=O)(=O)N1CCN(C(=O)c2ccco2)CC1	-1	0.71	37	1
O=C1C(C=NCCCN2CCOCC2)=C(O)c2ccccc21	-3	1.6	8	4
CCOc1ccc(-c2nc(-c3cccnc3)no2)cc1	-6	-0.47	34*	3
O=C(NCCC1=CCCCC1)C1CCCN(S(=O)(=O)c2ccccc2)C1 (configuration not stated)	-83	-0.86	10	84*
CC(C)C1C(=O)NC(=S)N1S(=O)(=O)c1ccc(C(C)(C)C)cc1 (configuration not stated)	-8	-0.96	18	9
CN(C)c1ccc(NC(=O)CN2CCN(S(=O)(=O)c3cc(Cl)ccc3Cl)CC2)cc1	-9	-1.4	12	11
C/C(=N\NC(=O)Cc1cccn1C)c1ccc2ccccc2c1	-1	0.41	7	2
COc1ccccc1CNC(=O)CCC(=O)Nc1nnc(C)s1	nt	-0.72	51*	nt
CN1c2ccccc2C(C)(C)C12CC(c1ccc(S(=O)(=O)N3CCCCC3)cc1)=NO2 (configuration not stated)	nt	-0.04	63*	nt
O=C(NC1CCCCCC1)c1cccc(COCC(F)(F)F)c1	-61	0.61	36*	62
Nc1ncnc2c1ncn2[C@@H]1O[C@H](CO)[C@@H](O)[C@H]1O	nt	0.18	45*	nt
Cc1ccc(C)c(Cc2c(C)nc3c(C(=O)N4CCOCC4)cnn3c2C)c1	-2	-0.81	40*	2
N/C(=N\OC(=O)CCCN1C(=O)c2ccccc2C1=O)c1ccc(Cl)cc1	0	-0.98	41*	-1
O=C(NCc1ccccc1)C(=O)NCC1OCCN1S(=O)(=O)c1cccs1 (configuration not stated)	nt	0.11	36*	nt
CCC(C)c1ccc(NC(=O)c2cccs2)cc1 (configuration not stated)	-90	-1.6	4	90*
CC(C)CNC(=O)COc1ccc(Sc2ccc(OCC(=O)NCC(C)C)cc2)cc1	nt	-0.67	13	nt
CCOC(=O)c1c(C)n(C)c2ccc(OC)c(NC(=O)CN3CCN(Cc4ccccc4)CC3)c12	0	1.1	4	-1
COc1ccccc1NC(=O)Nc1nnc(C(C)C)s1	nt	0.42	55*	nt
CC(C)(C)C(=O)COC(=O)c1ccc(O)cc1	4	0.87	55*	-5
CCC(=O)Nc1ccc(NC(=O)c2cccc(OC)c2)nc1	-2	0.47	8	0
O=C(Nc1ccc(Cl)cc1)N1CCC(c2nc(-c3ccccc3Cl)no2)CC1	-88	-1.5	6	88*
O=C(CSc1ccccc1)NCc1cccnc1	nt	1.5	40*	nt
COc1cc(C(=O)NCCc2cn3ccc(C)cc3n2)cc(OC)c1OC	-8	0.03	4	7
O=C(CCN1CCc2ccccc2C(c2ccccc2)C1)c1ccc2c(c1)OCCO2 (configuration not stated)	0	0.41	41*	-1
SMILES	sEH activator	sdo1 growth	Measles CPE	sEH inh
Cc1ccc(-c2csc(NC(=O)CCCc3cccs3)n2)cc1	nt	0.54	7	nt
CCOc1ccc(NC(=O)NCC2CCN(c3ccc(OC)cc3)C2)cc1 (configuration not stated)	-88	0.14	6	88*
CC(C)(C)c1ccc(C(=O)NCc2ccc(Cl)cc2)cc1	-11	-0.65	27	13
Cc1nc(=O)c(-c2ccccc2)c(C)n1-c1ccc(O)cc1	-5	0.78	13	5
Cc1ccc2nc(-c3ccc(NS(C)(=O)=O)cc3)cc(-c3ccccc3)c2c1	-12	-1.6	42*	14
O=C(NCc1ccco1)Nc1cccs1	-5	-1.1	7	6
CCCCNC(=O)Nc1nnc(-c2ccc(OCC)cc2)o1	-1	0.32	11	0
OCc1ccnc(Cl)c1	nt	1.5	5	nt
Cc1ccc(-n2[nH]c(C)c(/C=N/c3ccccn3)c2=O)cc1	12	0.68	4	-14
CCc1ccc2nc(-c3cccc(C)c3)nc(SCC(=O)NCC3CCCO3)c2c1 (configuration not stated)	-4	-1.8	17	2
O=C(CCC(=O)N(CC(=O)NC1CCCC1)C1CCCC1)Nc1ccccn1	3	0.15	6	-3
CN(C)/C=N/c1sccc1C(N)=O	-19	0.84	6	21
CN1/C(=C\C(=O)c2cccc(S(=O)(=O)N3CCCCC3)c2)C(C)(C)c2ccccc21	nt	0.37	4	nt
Cc1cc2ccccn2c1C(=O)c1nc(N2CCOCC2)ncc1Cl	7	-1	4	-7
COc1ccc(C2CC(c3ccccc3)=NN2C(=O)COC(=O)c2cc(S(=O)(=O)N3CCOCC3)ccc2Cl)cc1 (configuration not stated)	nt	0.12	22	nt
Cc1cc(C)nc(NC(=O)c2ccc(OC(C)C)cc2)n1	25	1	9	-23
CCOC(=O)C(C)n1nc(/C=C/c2ccccc2)ccc1=O (configuration not stated)	-11	-0.07	88*	11
CCn1c(CSc2nccn2C)nc2cc(C(=O)O)ccc21	8	0.56	51*	-8
COc1cccc(-c2nc(CSCC(=O)NCC3CCCO3)c(C)o2)c1 (configuration not stated)	20	1.8	9	-20
COc1cccc(C(=O)Nc2ccc(F)c(F)c2F)c1	-4	0.28	15	8
CCOC(=O)c1ccc(-n2c(N)c(C(=O)NCc3ccco3)sc2=S)cc1	-27	0.96	51*	27
Cc1nc(-c2cccnc2)sc1C(=O)Nc1ccc(Cl)cc1	1	-0.86	33*	1
Cc1cc(C(=O)N/N=C/C=C/c2ccc3c(c2)OCO3)n[nH]1	-2	-0.37	25*	3
CCOc1ccccc1OCCCOc1ccc(C)cc1Br	0	0.16	33*	2
CCc1nc(SCC(=O)c2cccs2)c2oc3ccccc3c2n1	nt	-1.1	4	nt
CCn1cc([N+](=O)[O-])c(C(=O)N2N=C(c3ccc(O)c(OC)c3)CC2c2ccccc2O)n1 (configuration not stated)	nt	0.92	5	nt
CCN(c1ccccc1)c1ncnc2c1cnn2-c1ccccc1	5	-1.9	49*	-6
CC(=O)c1ccc(NC(=O)CN2CCN(c3ncccn3)CC2)cc1	-9	0.12	78*	10
COC(=O)c1ccc(Cl)c(NC(=O)CN2CCN(Cc3ccccc3)CC2)c1	7	-0.79	36*	-5

Screens: PubChem BioAssay, several laboratories
